Results taken from PubChem BioAssay AID1159580 (chemical genetic matrix, 2015).
The whole screen tested about 5,500 compounds, of which about 2,000 (36%) were called active. Roughly 18% stayed inconclusive and do not appear here. No stated cut-off is given here; in the data, active means normalized growth mostly below about 0.91 (no sharp cut-off); inconclusive means no clear call, values can overlap the other calls; inactive means mostly above about 0.92. The list shows a part of the results.

Test: chemical genetic growth profiling, strain panel (AID 1159580);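 further: tested at 20 µM; growth read once vehicle control cultures reached saturation at 30 °C; 1 = growth at the plate median or of vehicle wells; lower values mean less growth of the strain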
Details: growth OD

Measured: normalized growth

CC(C)N(C(=O)SCC(Cl)=C(Cl)Cl)C(C)C
inactive: S. cerevisiae deletion strains, locus YAL013W, strain DEP1, hits give low values 1.01 | S. cerevisiae deletion strains, locus YBR021W, strain FUR4, hits give low values 1.01 | S. cerevisiae deletion strains, locus YBR229C, strain ROT2, hits give low values 1.01 | S. cerevisiae deletion strains, locus YCL029C, strain bik1, hits give low values 1.01 | S. cerevisiae deletion strains, locus YDL035C, strain GPR1, hits give low values 1.01 | S. cerevisiae deletion strains, locus YDL074C, strain BRE1, hits give low values 1.04 | S. cerevisiae deletion strains, locus YDL101C, strain DUN1, hits give low values 1.02 | S. cerevisiae deletion strains, locus YDL134C, strain PPH21, hits give low values 1.02 | S. cerevisiae deletion strains, locus YDL185W, strain tfp1, hits give low values 0.999 | S. cerevisiae deletion strains, locus YDL192W, strain arf1, hits give low values 0.998 | S. cerevisiae deletion strains, locus YDR101C, strain arx1, hits give low values 0.998 | S. cerevisiae deletion strains, locus YDR150W, strain NUM1, hits give low values 1.02 | S. cerevisiae deletion strains, locus YDR162C, strain NBP2, hits give low values 1.02 | S. cerevisiae deletion strains, locus YDR318W, strain mcm21, hits give low values 1 | S. cerevisiae deletion strains, locus YDR388W, hits give low values 1 | S. cerevisiae deletion strains, locus YDR502C, strain sam2, hits give low values 1 | S. cerevisiae deletion strains, locus YEL061C, strain CIN8, hits give low values 1.01 | S. cerevisiae deletion strains, locus YER110C, hits give low values 0.998 | S. cerevisiae deletion strains, locus YER155C, strain BEM2, hits give low values 1.02 | S. cerevisiae deletion strains, locus YER167W, strain BCK2, hits give low values 1.03 | S. cerevisiae deletion strains, locus YGL078C, strain dbp3, hits give low values 0.996 | S. cerevisiae deletion strains, locus YGL086W, strain mad1, hits give low values 1.01 | S. cerevisiae deletion strains, locus YGL248W, strain PDE1, hits give low values 1.02 | S. cerevisiae deletion strains, locus YGR078C, strain PAC10, hits give low values 1.02 | S. cerevisiae deletion strains, locus YGR135W, strain pre9, hits give low values 0.995 | S. cerevisiae deletion strains, locus YGR229C, strain SMI1, hits give low values 1.04 | S. cerevisiae deletion strains, locus YGR252W, strain gcn5, hits give low values 0.945 | S. cerevisiae deletion strains, locus YHR030C, strain SLT2, hits give low values 1.02 | S. cerevisiae deletion strains, locus YHR079C, strain IRE1 (second series), hits give low values 1 | S. cerevisiae deletion strains, locus YHR094C, strain hxt1, hits give low values 1.01 | S. cerevisiae deletion strains, locus YHR200W, strain rpn10, hits give low values 1 | S. cerevisiae deletion strains, locus YIL066C, strain RNR3, hits give low values 1.02 | S. cerevisiae deletion strains, locus YIL073C, strain SPO22, hits give low values 1.04 | S. cerevisiae deletion strains, locus YIL125W, strain kgd1, hits give low values 1 | S. cerevisiae deletion strains, locus YIR030C, strain dcg1, hits give low values 1 | S. cerevisiae deletion strains, locus YJL095W, strain BCK1, hits give low values 1.03 | S. cerevisiae deletion strains, locus YJL134W, strain LCB3, hits give low values 1.02 | S. cerevisiae deletion strains, locus YJL168C, strain set2, hits give low values 1 | S. cerevisiae deletion strains, locus YJL187C, strain SWE1 (second series), hits give low values 1.01 | S. cerevisiae deletion strains, locus YJR043C, strain POL32, hits give low values 1.01 | S. cerevisiae deletion strains, locus YJR075W, strain HOC1, hits give low values 1.03 | S. cerevisiae deletion strains, locus YKL009W, strain mrt4, hits give low values 1.01 | S. cerevisiae deletion strains, locus YKL068W, hits give low values 1.01 | S. cerevisiae deletion strains, locus YKL085W, strain MDH1 (second series), hits give low values 1.01 | S. cerevisiae deletion strains, locus YKL085W, strain MDH1, hits give low values 1.01 | S. cerevisiae deletion strains, locus YKL190W, strain CNB1, hits give low values 1.04 | S. cerevisiae deletion strains, locus YKR001C, strain vps1, hits give low values 0.987 | S. cerevisiae deletion strains, locus YLR039C, strain RIC1, hits give low values 0.9 | S. cerevisiae deletion strains, locus YLR058C, strain SHM2, hits give low values 1.01 | S. cerevisiae deletion strains, locus YLR102C, strain apc9, hits give low values 1.01 | S. cerevisiae deletion strains, locus YLR262C, strain YPT6, hits give low values 0.977 | S. cerevisiae deletion strains, locus YLR268W, strain sec22, hits give low values 0.981 | S. cerevisiae deletion strains, locus YLR330W, strain CHS5, hits give low values 1.01 | S. cerevisiae deletion strains, locus YLR342W, strain FKS1 (second series), hits give low values 1.02 | S. cerevisiae deletion strains, locus YLR371W, strain rom2, hits give low values 1 | S. cerevisiae deletion strains, locus YLR418C, strain cdc73, hits give low values 0.996 | S. cerevisiae deletion strains, locus YML016C, strain PPZ1, hits give low values 1.02 | S. cerevisiae deletion strains, locus YML032C, strain rad52, hits give low values 1 | S. cerevisiae deletion strains, locus YML124C, strain tub3, hits give low values 1 | S. cerevisiae deletion strains, locus YMR078C, strain ctf18, hits give low values 1.01 | S. cerevisiae deletion strains, locus YMR223W, strain ubp8, hits give low values 0.998 | S. cerevisiae deletion strains, locus YMR263W, strain SAP30, hits give low values 1.03 | S. cerevisiae deletion strains, locus YMR307W, strain GAS1, hits give low values 1.01 | S. cerevisiae deletion strains, locus YNL067W, strain RPL9B, hits give low values 1.02 | S. cerevisiae deletion strains, locus YNL128W, strain TEP1, hits give low values 1.02 | S. cerevisiae deletion strains, locus YNL153C, strain GIM3, hits give low values 1.01 | S. cerevisiae deletion strains, locus YNL233W, strain BNI4, hits give low values 1.02 | S. cerevisiae deletion strains, locus YNL250W, strain rad50, hits give low values 0.999 | S. cerevisiae deletion strains, locus YNL271C, strain bni1, hits give low values 1 | S. cerevisiae deletion strains, locus YNL298W, strain CLA4, hits give low values 0.986 | S. cerevisiae deletion strains, locus YNL307C, strain MCK1, hits give low values 0.979 | S. cerevisiae deletion strains, locus YNL322C, strain KRE1, hits give low values 1.01 | S. cerevisiae deletion strains, locus YNR052C, strain pop2, hits give low values 1 | S. cerevisiae deletion strains, locus YOL006C, strain TOP1, hits give low values 1.08 | S. cerevisiae deletion strains, locus YOL012C, strain htz1 0.763 | S. cerevisiae deletion strains, locus YOL147C, strain pex11, hits give low values 1 | S. cerevisiae deletion strains, locus YOR061W, strain CKA2, hits give low values 1.02 | S. cerevisiae deletion strains, locus YOR069W, strain VPS5, hits give low values 1.02 | S. cerevisiae deletion strains, locus YOR136W, strain idh2, hits give low values 0.996 | S. cerevisiae deletion strains, locus YOR144C, strain elg1, hits give low values 1.01 | S. cerevisiae deletion strains, locus YOR184W, strain ser1, hits give low values 0.99 | S. cerevisiae deletion strains, locus YOR316C, strain cot1, hits give low values 1.01 | S. cerevisiae deletion strains, locus YPL055C, strain LGE1, hits give low values 1.04 | S. cerevisiae deletion strains, locus YPL241C, strain CIN2, hits give low values 1.02 | S. cerevisiae deletion strains, locus YPR119W, strain clb2, hits give low values 1 | S. cerevisiae deletion strains, locus YPR141C, strain kar3, hits give low values 1 | S. cerevisiae deletion strains, locus YPR163C, strain tif3, hits give low values 0.998 | S. cerevisiae deletion strains, locus YPR167C, strain met16, hits give low values 1.01 | S. cerevisiae deletion strains, strain wtn01, hits give low values 0.998 | S. cerevisiae strains, strain wild type, hits give low values 1.01
